# Measured values as given in publication PMC5540273 (PLoS ONE, 2017).
# Columns and labels:
# Settings in all cases: concentration: 1 μM, replicates: in singlicate; n = 1
# DYRK1B = test system: DYRK1B
# DYRK2 = test system: DYRK2
# EGFR = test system: EGFR
# EIF2AK1 = test system: EIF2AK1
# EPHA1 = test system: EPHA1
# EPHA2 = test system: EPHA2
# EPHA3 = test system: EPHA3
# EPHA4 = test system: EPHA4
# EPHA5 = test system: EPHA5
# EPHA6 = test system: EPHA6
# 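Note: KINOMEscan kinase panel screen.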
Compound,%Inh (DYRK1B) [%],%Inh (DYRK2) [%],%Inh (EGFR) [%],%Inh (EIF2AK1) [%],%Inh (EPHA1) [%],%Inh (EPHA2) [%],%Inh (EPHA3) [%],%Inh (EPHA4) [%],%Inh (EPHA5) [%],%Inh (EPHA6) [%]
Cc1ccc(F)c(C(=O)Nc2cccc(-c3nn4ccccc4c3-c3ccnc(Nc4cccc(F)c4)n3)c2)c1F [GSK361061],0,5,99.1,9,32,26,25,20,1,32
Nc1ncc(-c2ccc3nccc(-c4ccncc4)c3c2)cc1S(=O)(=O)N1CCOCC1 [GSK1627798],0,21,18,0,4,4,0,0,0,5
NCCCC(NC(=O)c1cc(Br)c(-c2ccnc3[nH]ccc23)s1)c1ccccc1.O=C(O)C(F)(F)F.O=C(O)C(F)(F)F (stereo not shown) [GSK1287544],22,37,4,0,6,0,0,11,5,18
CCCCc1nn2ncccc2c1-c1ccnc(Nc2ccc(N3CCN(C)CC3)cc2)n1 [GW684941],20,3,81,0,88,42,9,29,0,40
Nc1ncnc2c1nc(-c1ccccc1)n2-c1ccccc1 [SKF-97293],6,25,7,20,22,0,0,30,13,28
Cl.c1ccc(-c2ccc3c(Nc4ccc5[nH]ncc5c4)ccnc3c2)nc1 [GW440137],31,26,66,0,32,0,7,2,0,28
O=C(Nc1cccc(-c2nn3ccccc3c2-c2ccnc(Nc3cccc(C(F)(F)F)c3)n2)c1)c1c(F)cccc1F [GSK292658],1,3,98.2,0,5,8,0,5,0,7
COc1ccc(Nc2nccc(N3CCC(NC(=O)Nc4cccc(OC)c4)C3)n2)cc1 (stereo not shown) [GSK1379742],0,0,20,0,10,0,0,1,0,8
O=C(Nc1cccc(-c2nn3ccccc3c2-c2ccnc(Nc3cccc(F)c3)n2)c1)c1c(F)ccc(F)c1Cl [GSK357952],0,11,100,39,5,0,0,25,0,15
COc1cc(Nc2nccc(-c3c(-c4cccc(NC(=O)c5c(F)cccc5F)c4)nn4ncccc34)n2)cc(OC)c1OC [GSK327238],33,16,100,0,86,71,42,65,0,49
Cl.Cl.NCC(NCc1ccc(-c2ccnc3[nH]ccc23)s1)c1ccccc1 (stereo not shown) [GSK1321565],25,80,24,0,24,0,0,0,0,0
Fc1ccc(-c2ncn(C3CCNCC3)c2-c2ccnc(Oc3ccc(-c4ccccc4)cc3)n2)cc1 [SB-245391],25,36,3,12,19,0,0,19,9,17
Cl.NC(=O)c1cccc(Nc2nccc(Nc3ccc(Oc4c(Cl)cccc4Cl)c(Cl)c3)n2)c1 [GW659009],0,6,99.5,13,0,0,0,0,0,0
c1ccc(-c2cnc3nccnn23)cc1 [AH20685],5,3,14,0,0,11,0,0,0,0
Cc1ccc(C(=O)Nc2ccc(Nc3ccnc4cc(-c5nccs5)ccc34)cc2O)cc1.Cl [GW494702],0,0,45,6,8,15,0,9,0,15
Oc1cc(Nc2ccnc3cc(I)ccc23)ccc1F [GW552771],0,8,32,0,94.8,34,48,29,0,29
COC(=O)Nc1nc2cc(Oc3ccc(NC(=O)Nc4cc(C(F)(F)F)ccc4F)cn3)ccc2[nH]1.Cl.Cl [GW681170],12,0,12,5,64,92.3,47,81,43,91
Nc1n[nH]c2cnc(-c3ccccc3)cc12 [SB-642124],75,88,38,4,26,16,0,12,0,6
O=c1[nH]cc(-c2ccc(N3CCOCC3)cc2)c2sc(-c3cn[nH]c3)cc12 [GSK2276055],100,89,18,0,0,0,30,0,0,0

Compound,%Inh (DYRK1B) [%],%Inh (DYRK2) [%],%Inh (EGFR) [%],%Inh (EIF2AK1) [%],%Inh (EPHA1) [%],%Inh (EPHA2) [%],%Inh (EPHA3) [%],%Inh (EPHA4) [%],%Inh (EPHA5) [%],%Inh (EPHA6) [%]
O=C(Nc1ccccc1F)NC1CCN(c2ccnc(Nc3ccc(F)cc3)n2)CC1 [GSK1379800],12,0,47,0,0,0,0,5,0,5
COc1cccc(-c2ccc3c(NC(=O)C4CC4)n[nH]c3n2)c1 [SB-710903],0,73,20,5,20,0,0,20,0,23
Cl.Cl.NCC(C(=O)Nc1cc(Br)c(-c2ccnc3[nH]ccc23)s1)c1ccccc1 (stereo not shown) [GSK1269851],33,78,27,0,83,4,48,28,0,32
C[C@@H]1CC[C@@H](C(=O)Nc2ccccc2)CN1c1cc(-c2ccc3c(N)n[nH]c3c2)nc(N)n1 [GSK2286062],0,3,43,0,1,17,2,0,0,0
O=C(Nc1n[nH]c2cc(-c3ccoc3)ccc12)C1CC1 [SB-738481],23,75,6,0,13,0,0,5,2,9
O=C(Nc1cccc(Oc2ccc3nc(NC(=O)C4CC4)cn3n2)c1)c1ccccc1C(F)(F)F,12,0,82,0,35,29,3,28,0,16
Cc1cccc(NC(=O)Nc2ccc(Oc3ncnc4ccn(C)c34)cc2)c1,9,0,1,0,0,0,17,0,9,28
COc1cccc(C(=O)Nc2cccc(Oc3ccc4nc(NC(=O)C5CC5)cn4n3)c2)c1,19,9,78,0,42,98.7,62,79,57,68
Cc1cccc(Nc2nc(N[C@H]3CCNC3)ncc2C(N)=O)c1.Cl [GSK2197149],12,32,50,22,0,0,45,8,0,7
CCn1c(-c2nonc2N)nc2c(C#CC(C)(C)O)ncc(OCCCCN)c21.O=C(O)C(F)(F)F.O=C(O)C(F)(F)F [GSK507274],0,8,9,27,20,43,38,8,0,20
O=C(Nc1cccc(-c2nn3ncccc3c2-c2ccnc(Nc3ccccc3)n2)c1)c1c(F)cccc1F [GSK198271],100,26,100,52,42,10,4,0,0,8
CCc1ccc(-c2ccc3c(c2)-c2c(cnn2C)S(=O)(=O)N3C)cc1,3,0,15,0,0,0,0,1,8,0
Nc1ncc(-c2cccnc2)c2scc(-c3ccc4c(c3)CCN4C(=O)Cc3ccccc3)c12 [GSK683281],27,24,16,25,13,8,0,7,0,11
COCCOCCOc1cc2ncc3c4ccc(C#N)cc4[nH]c3c2cc1OC,72,70,12,0,15,33,0,23,11,25
CN(C)Cc1ccc(-c2ccc3c(Nc4ccc(Oc5ccccn5)cc4)ccnc3c2)o1 [GW567148],0,0,53,0,79,1,0,60,0,53
C[C@@H](Oc1cc(-n2cnc3cc(-c4ccnc(NCCS(C)(=O)=O)c4)ccc32)sc1C(N)=O)c1ccccc1Cl [GSK907232],0,15,35,1,9,16,0,10,0,23
Cc1ccc(C)c(NC(=O)NC2CCN(c3ccnc(Nc4ccc(F)cc4)n3)C2)c1 (stereo not shown) [GSK1379720],0,8,0,0,18,0,0,0,0,0
CN(c1ccc(NC(=O)Nc2cc(C(F)(F)F)ccc2F)cc1)c1ccnc(Nc2ccc(S(N)(=O)=O)cc2)n1 [GW809893],10,14,4,10,97.4,96.1,78,96.9,97.5,98.5
